# Source: PubChem BioAssay (Tox21)
# Unmarked numbers belong to inactive results. Activity calls are given as the source filed them. The call rests on the fitted dose curve; in most records, active means well fitted curve in the direction sought with a large enough effect in the repeat runs; inconclusive means weak or mixed curves; inactive means flat fitted curve, though single readings scatter.
# Experiment: qHTS assay to test for compound auto fluorescence at 460 nm (blue) in HEK293 cell free culture (AID 720681)
# Details: cell-free medium, autofluorescence 405/460 nm (blue); series mostly up to 91.3 µM; fluorescence, % of fluorescent control: at the top concentration
# From the text: U.S. Tox21 Program National Center for Advancing Translational Sciences [NCATS] NIH Chemical Genomics Center [NCGC] U.S. Environmental Protection Agency [EPA] National Institutes of Environmental Health Sciences [NIEHS] National Toxicology Program [NTP] U.S. Food and Drug Administration [FDA] Tox21 Assay Overview: Compound auto fluorescence often interferes with screening of the compound library against various biological targets and signaling pathways. Some of these compounds may have fluorophoric properties. Such properties may interfere with the assay outputs resulting in false positives and/or negatives. To decrease such complications and ensure the compound activities are relevant in terms of biological response, the Tox21 10K compound library was screened for auto fluorescence. From the fluorophores used as reporter signals in our screening assays, the auto fluorescence equivalencies of compounds against three fluorophores have been evaluated: Triamterene, Fluorescein and Rose Bengal sodium for blue, green and red fluorescence, respectively. The fluorescence intensities were measured using Excitation/Emission wavelengths at 405/460nm, 485/535nm and 540/590nm for blue, green and red labels, respectively. This assay includes the blue fluorescence data.
# Tox21 Assay Protocol Summary: 5 uL of culture medium (DMEM containing 10% FBS) per well was dispensed into black wall/clear bottom 1536-well plates using a Multidrop Combi Dispenser (ThermoFisher Scientific, Waltham, MA). After 23 nL compound or DMSO vehicle was transferred into assay plate by a pintool work station (Kalypsys, San Diego, CA), fluorescence intensities in the assay plates were measured by an Envision (PerkinElmer, Shelton, CT) plate reader using three labels for measuring blue, green and red fluorescence at […] 460, 535 and 590nm respectively.
# On the % scale 0 is the no-effect control and ±100 the full control effect.
Compound,"fluorescence, % of fluorescent control",outcome
COCc1cnc(C2=NC(C)(C(C)C)C(=O)N2)c(C(=O)O)c1 (stereo not given),-0.0139%,
COc1ccc2c(c1OC)C(=O)O[C@H]2[C@@H]1c2cc3c(cc2CCN1C)OCO3,0.555% [at 46 µM],
CN(C)N,-0.0931%,
CC(C)CCCCCCCOC(=O)c1ccccc1C(=O)OCCCCCCCC(C)C,-0.256%,
c1ccc2c(c1)sc1ccccc12,,inactive
CCOC(=O)c1cncn1C(C)c1ccccc1 (stereo not given),-0.0565% [at 18.6 µM],
C[C@H]1O[C@H](OC2[C@@H](O)[C@@H](O)C(O)[C@H](O)[C@H]2O)[C@@H](N)C[C@@H]1N=C(N)C(=O)O (stereo not given in full),0.086%,
Cc1ncc(C[n+]2csc(CCO)c2C)c(N)n1,,inactive
O=C(N[C@H]1CN2CCC1CC2)c1ccc2c(c1)OCCO2,-0.192%,
CCOP(=S)(OCC)Oc1ccc(S(C)=O)cc1 (stereo not given),0.0826%,
CCCN(CCC)C(=O)Cc1c(-c2ccc(Cl)cc2)nc2ccc(Cl)cn12,-0.0685% [at 46 µM],
CC(C)(c1ccccc1)c1cc(-n2nc3ccccc3n2)c(O)c(C(C)(C)c2ccccc2)c1,-0.205% [at 46 µM],
CCCC(C)(COC(N)=O)COC(=O)NC(C)C (stereo not given),,inactive
CC(=O)OC(c1ccccc1)C(Cl)(Cl)Cl (stereo not given),-0.256%,
COC(=O)Cc1ccccc1,-0.0869%,
CCCC[N+]1(C)[C@@H]2CC(OC(=O)[C@H](CO)c3ccccc3)C[C@H]1[C@@H]1O[C@@H]12 (stereo not given in full),-0.0183% [at 46 µM],
C=CCOC(=O)C(C)(C)OC(=O)c1cc(-n2c(=O)cc(C(F)(F)F)n(C)c2=O)ccc1Cl,0.114%,
FC(F)OC(F)(F)C(F)Cl (stereo not given),,inactive
N#CC(C#N)=C(C#N)C#N,-0.012% [at 95.7 µM],
NCCc1cc(O)c(O)cc1O,0.833% [at 46 µM],

Compound,"fluorescence, % of fluorescent control",outcome
O=C(Cl)OCCOCCOC(=O)Cl,-0.0735%,
CCCBr,-0.195%,
Cc1nc(N(C)C)nc(OC(=O)N(C)C)c1C,-0.213%,
CCOC(=O)NC(O)C(Cl)(Cl)Cl (stereo not given),0.0783% [at 46 µM],
CC(Cl)C(=O)O (stereo not given),-0.0561% [at 95.7 µM],
Cc1nnc(-c2ccccc2)c(=O)n1N,-0.106%,
CCCCCl,,inactive
Cc1ccc(N)c(C)c1,,inactive
CCCCCBr,0.135% [at 95.7 µM],
OCCCl,-0.005%,
CCOP(=S)(S)OCC,0.145% [at 95.7 µM],
COc1ccccc1N1CCNCC1,0.253% [at 46 µM],
C[C@]12CC[C@H]3[C@@H](CCC4=CC(=O)CC[C@@H]43)[C@@H]1CC[C@@H]2OC(=O)CCc1ccccc1,-0.173% [at 46 µM],
C#C[C@]1(O)CC[C@H]2[C@@H]3CCC4=CC(=O)CCC4=C3C=C[C@@]21CC,6.07% [at 46 µM],
CCC(C)(C)O,-0.0353%,
CCCCC#N,-0.0352%,
Nc1c(Br)cc(Br)c2c1C(=O)c1ccccc1C2=O,-0.168% [at 18.6 µM],
CC[N+]1(C)CCCC(OC(=O)C(O)(c2ccccc2)c2ccccc2)C1 (stereo not given),0.0167% [at 46 µM],
CN(C)c1ccc(N=O)cc1,,inactive
CN(C)C(=O)Nc1cccc(OC(=O)NC(C)(C)C)c1,0.127%,
